Measured values from ChEMBL document CHEMBL1201862, “PubChem BioAssay data set” (2004).
About 2,100 (0.53%) of roughly 400,000 compounds were called active. Inconclusive results (about 14%) are left out. The sample holds actives, similar compounds and a random draw of the others, so the mix is not that of the screen. No rule for the calls is given here.

Target: Ataxin-2 (Homo sapiens) (UniProt Q99700)
Assay: qHTS for Inhibitors of ATXN expression.
Assay type: functional

Ataxin-2 (Homo sapiens), sequence (Q99700 whole entry): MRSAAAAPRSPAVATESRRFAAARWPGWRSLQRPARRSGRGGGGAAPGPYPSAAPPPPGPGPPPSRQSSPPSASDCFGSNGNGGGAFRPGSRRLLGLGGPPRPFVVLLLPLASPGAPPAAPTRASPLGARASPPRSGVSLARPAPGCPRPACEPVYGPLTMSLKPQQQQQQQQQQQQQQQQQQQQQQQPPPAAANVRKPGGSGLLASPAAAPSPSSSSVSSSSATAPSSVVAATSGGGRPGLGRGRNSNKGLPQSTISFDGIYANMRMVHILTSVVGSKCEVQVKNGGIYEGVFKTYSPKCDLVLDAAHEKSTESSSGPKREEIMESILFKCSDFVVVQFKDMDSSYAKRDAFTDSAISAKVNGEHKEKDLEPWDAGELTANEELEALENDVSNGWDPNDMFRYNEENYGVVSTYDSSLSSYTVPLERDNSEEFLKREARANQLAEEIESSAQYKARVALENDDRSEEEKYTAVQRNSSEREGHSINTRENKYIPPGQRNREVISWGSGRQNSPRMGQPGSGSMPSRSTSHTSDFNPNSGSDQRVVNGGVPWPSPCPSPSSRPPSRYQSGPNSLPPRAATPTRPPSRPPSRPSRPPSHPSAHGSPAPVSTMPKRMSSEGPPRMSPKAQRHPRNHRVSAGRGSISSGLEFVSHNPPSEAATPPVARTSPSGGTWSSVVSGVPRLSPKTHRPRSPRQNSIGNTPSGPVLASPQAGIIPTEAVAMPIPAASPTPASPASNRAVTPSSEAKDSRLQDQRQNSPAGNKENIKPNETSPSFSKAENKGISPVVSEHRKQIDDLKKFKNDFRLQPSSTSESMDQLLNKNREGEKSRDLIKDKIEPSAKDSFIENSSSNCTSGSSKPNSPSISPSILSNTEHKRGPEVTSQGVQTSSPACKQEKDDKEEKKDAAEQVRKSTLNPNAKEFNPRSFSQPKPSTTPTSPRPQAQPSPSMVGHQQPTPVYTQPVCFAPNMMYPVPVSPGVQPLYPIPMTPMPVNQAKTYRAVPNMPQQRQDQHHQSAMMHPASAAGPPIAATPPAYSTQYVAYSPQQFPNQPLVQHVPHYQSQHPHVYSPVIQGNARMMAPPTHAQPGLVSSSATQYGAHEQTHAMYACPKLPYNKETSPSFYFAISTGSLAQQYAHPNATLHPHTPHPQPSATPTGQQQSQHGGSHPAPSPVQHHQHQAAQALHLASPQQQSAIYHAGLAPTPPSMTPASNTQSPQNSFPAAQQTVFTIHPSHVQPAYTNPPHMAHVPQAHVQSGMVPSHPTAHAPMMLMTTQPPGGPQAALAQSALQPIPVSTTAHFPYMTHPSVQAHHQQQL

| Structure (SMILES) | Potency |
| --- | --- |
| CCC(=O)Nc1c(OC(=O)CC)ccc2c(C)cc(=O)oc12 | inactive |
| C=C(C(=O)c1ccccc1)C(C)CC(=O)c1ccccc1 (configuration not stated) | 15.8 µM (active) |
| CCOC(=O)/C=c1\s/c(=C\c2ccc3cc(OC)ccc3c2)c(=O)n1CC(=O)NCc1ccc2c(c1)OCO2 | inactive |
| COC(=O)c1cc2c(=O)c3ccccc3oc2nc1/C=C/N(C)C | inactive |
| CCOC(=O)c1c(NC(C)=O)sc2c1CCC(/C=N/CCCN(CC)CC)=C2Sc1ccccc1 | 39.8 µM (active) |
| CC(=O)NC(CC(C)C)C(=O)NC(Cc1ccccc1)C(=O)CCl (configuration not stated) | 18.9 µM (active) |
| COc1ccc(C2=NS(=O)(=O)N(C)C(C(=O)NC3CCCC3)=C2)cc1 | inactive |
| CCN(CC(=O)NCc1cccs1)S(=O)(=O)c1ccc([N+](=O)[O-])cc1 | inactive |
| COc1cc(-c2oc3ccc(C)cc3c(=O)c2O)cc(OC)c1OC | inactive |
| FC(F)(F)c1ccccc1C1=CC(c2ccccc2)n2ncnc2N1 (configuration not stated) | inactive |
| CN(C)c1ccc(-c2cc3ccccc3c(=O)o2)cc1 | inactive |
| COCCN1C=C(C(=O)OC)C(c2ccc(Cl)cc2)C(C(=O)OC)=C1 | inactive |
| CS(=O)(=O)c1nc(-c2ccccc2)cc(C(F)(F)F)n1 | 35.5 µM (active) |
| CC(C)c1ccc(NC(=O)Nc2nc(C(N)c3ccccc3Cl)cs2)cc1 (configuration not stated) | 35.5 µM (active) |
| O=C(NC1=NCCS1)c1cc(-c2ccc(-c3ccccc3)cc2)nc2ccccc12 | inactive |
| CCN(CC)c1cc(C)c(C#N)c2nc3ccccc3n12 | inactive |
| Nc1c(C(=O)NCc2ccco2)c2nc3ccccc3nc2n1CCc1ccc(F)cc1 | inactive |
| O=C(CCS(=O)(=O)c1ccccc1)N(CCCN1CCOCC1)c1nc2ccccc2s1 | 39.8 µM (active) |
| COc1ccc(OCC(O)CNCCOc2ccccc2OC)c(C(C)(C)C)c1 (configuration not stated) | 20 µM (active) |
| Clc1ccc2c(NCCNC3CCCCC3)ccnc2c1 | 15.8 µM (active) |
| COC(=O)c1cn(C(=O)c2cc(C)cc(C)c2)c2ccccc12 | inactive |
| N#Cc1cccc(-c2csc(C(O)(c3ccccc3)C(F)(F)F)n2)c1 (configuration not stated) | 20 µM (active) |

| Structure (SMILES) | Potency |
| --- | --- |
| Oc1nc(C(Cl)Cl)nc2sc3c(c12)CCN(Cc1ccccc1)C3 | inactive |
| CC(=O)Nc1ccc(/C(C)=N/Nc2nc(Nc3ccccc3)nc(N3CCOCC3)n2)cc1 | inactive |
| Cc1ccc(Nc2cc(C)c(O)c(C)c2)cc1 | inactive |
| O=C(COC(=O)Cn1cnc2ccccc2c1=O)NCc1ccccc1Cl | inactive |
| CCOc1cc(/C=N\NC(=O)Cc2ccccc2)ccc1OCC(=O)Nc1ccc(C)c(C)c1 | 31.6 µM (active) |
| Cc1ccc(-c2[nH]ncc2/C=N/n2c(COc3ccccc3)nc3ccccc3c2=O)cc1 | 39.8 µM (active) |
| CCCC(/C=C/c1ccc(OC(C)=O)cc1)=C1/c2ccccc2C(=O)N1c1ccccc1 | inactive |
| CCN(CC)c1ccc2cc(-c3nc(-c4ccc(OC)cc4)cs3)c(=O)oc2c1 | inactive |
| c1ccc(CCNc2ccnc3cc4ccccc4cc23)cc1 | inactive |
| Cc1[nH]n(-c2ccccc2)c(=O)c1N=Nc1nccs1 | 39.8 µM (active) |
| CCC(=O)Oc1ccc2c(c1)O/C(=C\c1ccco1)C2=O | inactive |
| CCN(CC)c1ccc2ccc(=O)oc2c1 | inactive |
| Cc1cc(O)c(C(C)C)cc1C1(c2cc(C(C)C)c(O)cc2C)OC(=O)c2ccccc21 | 31.6 µM (active) |
| c1ccc(-c2nc(CN3CCN(c4ccccn4)CC3)c[nH]2)cc1 | inactive |
| Cc1ccc(-c2nnn3c2nc(NCCc2ccc(S(N)(=O)=O)cc2)c2ccccc23)cc1 | inactive |
| Cc1ccc(-n2nc(C)c(C(=O)NCCCN3CCN(c4ccc(F)cc4)CC3)c2-n2cccc2)cc1 | 25.1 µM (active) |
| COc1ccc(-c2c(C)c3ccc(O)cc3oc2=O)cc1OC | inactive |
| Cc1c(O[C@@H]2O[C@H](CO)[C@@H](O)[C@H](O)[C@H]2O)ccc2c1oc(=O)c1ccccc12 | inactive |
| Cc1c(CCC(=O)O)c(=O)oc2c(C)c3occ(-c4ccc(Cl)cc4)c3cc12 | inactive |
| COc1ccc(OC)c2sc(N(CCN(C)C)C(=O)/C=C/c3cccs3)nc12 | 28.2 µM (active) |
| NC(Cc1ccc(F)cc1)c1csc(Nc2nccc(C(F)(F)F)n2)n1 (configuration not stated) | 39.8 µM (active) |
| Cn1c(O)c(/C=N/NC(=O)c2cc3ccccc3cc2O)c2ccccc21 | inactive |

| Structure (SMILES) | Potency |
| --- | --- |
| COc1ccc(OC)c(NC(=O)c2ccc(OC3CSC3)cc2)c1 | inactive |
| Nc1c(C(=O)Nc2ccccc2F)sc2nc(-c3cccnc3)ccc12 | inactive |
| O=S(=O)(N/N=C1\CCCc2ccccc21)c1ccccc1 | inactive |
| CCc1ccc2c(CN3CCc4cc(OC)c(OC)cc4C3)cc(=O)oc2c1 | inactive |
| COc1ccc(C(=O)OCc2ccc(C)cc2)cc1S(=O)(=O)N1CCOCC1 | inactive |
| Cc1ccc(Cn2ncn(-c3ccccc3)c2=O)cc1 | inactive |
| CC(C)(C)OC(=O)NCc1ccc(NC(=O)c2[nH]cnc2C(=O)N[C@@H](Cc2ccccc2)C(=O)OCc2ccccc2)cc1 | 35.5 µM (active) |
| Cc1cc(N(C)Cc2ccccc2)nc2cc(O)ccc12 | inactive |
| CCOc1ccc(CCN2C(=O)C(=O)N([C@@H](CC(C)C)CN3CCC[C@H]3CN3C(=O)C(=O)NC[C@@H]3Cc3ccccc3)C[C@@H]2Cc2ccccc2)cc1 | 25.1 µM (active) |
| Cc1cccc(C2=NN(c3ccccc3)[C@H](CO)[C@H]2c2ccccc2)c1 | inactive |
| O=[N+]([O-])c1ccc(N(c2ccccc2)c2ccccc2)cc1 | inactive |
| O=c1c(O)c(-c2cccs2)oc2ccc(Cl)cc12 | inactive |
| CCN(C(=O)COC(=O)c1cc(-c2ccc(C)o2)nc2ccccc12)C1CCS(=O)(=O)C1 (configuration not stated) | inactive |
| Cc1cscc(C)c1=S | inactive |
| COc1ccc(OC(C)C(=O)N(C)Cc2nc(-c3ccccc3)no2)cc1 (configuration not stated) | inactive |
| CC1=C(C)C(=O)N(C(C)CCc2ccccc2)C1=O (configuration not stated) | inactive |
| COC(=O)c1ccc(C(=O)OC)c(NC(=S)N2CCN(c3ccccc3F)CC2)c1 | inactive |
| O=C(COC(=O)c1cccnc1O)Nc1ccc(N2CCCCC2)cc1 | inactive |
| Cc1nc(=O)c(-c2ccccc2)c(C)n1-c1ccccc1Cl | inactive |
| CCN(Cc1ccc(OC)c(F)c1)C(=O)/C=C/c1ccc(S(=O)(=O)N2CCOCC2)cc1 | inactive |
| C/C(CC(=O)NCc1ccco1)=N\NC(=O)Cc1ccc(-c2ccccc2)cc1 | inactive |
| C=C1C(=O)[C@]23C[C@H]1CC[C@H]2[C@]1(C)[C@@H](O)CC[C@@](C)(C(=O)O)[C@H]1C[C@@H]3O | 12.6 µM (active) |

| Structure (SMILES) | Potency |
| --- | --- |
| CN1C2CCC1/C(=C/c1cccn1C)C(=O)/C2=C\c1cccn1C | inactive |
| CC(C)C1C(=O)N(Cc2cn(CCC3OCCCO3)nn2)CCS(=O)(=O)N1Cc1ccc(-c2ccc(Cl)c(Cl)c2)cc1 (configuration not stated) | 31.6 µM (active) |
| Cc1cc(C)c2cc(N)c(Cl)nc2n1 | inactive |
| NNC(=O)c1oc2nc(-c3ccco3)cc(-c3ccco3)c2c1N | inactive |
| Oc1ccc(C2C=C(c3ccc(F)cc3)Nc3ncnn32)cc1 (configuration not stated) | inactive |
| Cc1ccc(S(=O)(=O)N2CCCc3cc(NS(=O)(=O)c4ccc(F)cc4)ccc32)cc1 | 39.8 µM (active) |
| CCOC(=O)c1c(NC(=O)c2ccno2)c2cc([N+](=O)[O-])ccc2n1C | inactive |
| O=C(C=Cc1ccccc1F)c1ccccc1 | 31.6 µM (active) |
| Cc1cccnc1Nc1nc(-c2ccccn2)cs1 | 0.794 µM (active) |
| O=S(=O)(O)c1ccc(N2N=C(c3ccccc3)CC2c2ccccc2)cc1 (configuration not stated) | inactive |
| Fc1ccc(Br)cc1C1C=C(c2ccc(Br)cc2)Nc2ncnn21 (configuration not stated) | inactive |
| CCCN(CC1CC1)C(=S)NC(=O)c1ccccc1C | inactive |
| Cn1cc(CN2CCC(n3nccc3NC(=O)c3ccc4c(c3)OCO4)CC2)cn1 | inactive |
| COc1ccccc1NC(=O)c1ccc(-n2ccnc2)c([N+](=O)[O-])c1 | inactive |
| COc1ccc(OC)c(/C=C/C(=O)Nc2ccc(C(=O)OCCC(C)C)cc2)c1 | inactive |
| CN1CCc2ccc(NC(=O)c3ccc(C(F)(F)F)cc3)cc2C1 | inactive |
| CCOC(=O)c1cc2c(=O)n3ccccc3nc2n(Cc2ccco2)/c1=N/C(=O)c1cccc(OC)c1 | inactive |
| Cc1cc2oc3cc(NCCC4CCCN4C)ccc3c(=O)c2cc1C (configuration not stated) | inactive |
| COc1ccc(/C=N/Nc2ncnc3sc4c(c23)CCCC4)cc1OC | inactive |
| COc1ccccc1NC(=O)N(C)C[C@@H]1OCc2ccccc2-c2c(n(C)c3ccccc23)C(=O)N([C@H](C)CO)C[C@@H]1C | 35.5 µM (active) |
| CN(C)c1ccc(/C=C/c2nc3ccccc3c(=O)n2CCO)cc1 | inactive |
| Cn1c2ccccc2c(=O)c2ccc(F)cc21 | inactive |

| Structure (SMILES) | Potency |
| --- | --- |
| CCN(CC)Cc1c(O)ccc2cc(-c3nc4ccccc4n3C)c(=O)oc12 | inactive |
| Cc1cc(=O)oc2c(CN3CCN(CCO)CC3)c(O)ccc12 | inactive |
| O=C1CCC([N+](=O)[O-])C(c2ccc3c(c2)OCO3)N1 (configuration not stated) | inactive |
| CCc1nc2ccc(C(=O)N3CCN(c4cc(C)ccc4C)CC3)cc2nc1CC | inactive |
| CC(C)N1C/C(=C/c2ccsc2)C(=O)/C(=C/c2ccsc2)C1 | 39.8 µM (active) |
| C=CCN(CC=C)C(=S)NC(=O)c1ccc(-c2ccccc2)cc1 | 25.1 µM (active) |
| O=C(Nc1ccccc1)Nc1ccc2ncoc2c1 | inactive |
| CCN1CCN(c2nc(NCCO)c3ccccc3n2)CC1 | inactive |
| COc1ccc(C2C=C(c3ccccc3)Nc3ncnn32)cc1 (configuration not stated) | inactive |
| Cc1ccc(-c2ccc(S(=O)(=O)N3CC(C)OC(C)C3)cc2)cc1 (configuration not stated) | inactive |
| COc1ccc(C)cc1NC(=O)c1cc(-c2ccccc2)nc2c1cnn2C(C)C | inactive |
| Cc1cccc(C(=O)/N=c2/c(C#N)cc3c(=O)n4cccc(C)c4nc3n2Cc2ccco2)c1 | inactive |
| CC1CCCC(NC(=O)c2ccc3c(SCC(=O)O)c4c(nc3c2)CCC4)C1C (configuration not stated) | inactive |
| COc1ccc(C2CC(c3ccccc3)=NN2c2ccc(S(N)(=O)=O)cc2)cc1 (configuration not stated) | inactive |
| Cc1cc(C(=O)O)ccc1-c1ccc(/C=C2\NC(=O)N(Cc3ccccc3Cl)C2=O)o1 | inactive |
| Cc1nc(Cl)c(C(=O)NCc2ccccc2)c(C)c1Cl | inactive |
| Cc1cc(NN)nc(NS(=O)(=O)c2ccc(Cl)cc2)n1 | inactive |
| COc1ccc(CCNC(=O)COc2ccc(S(=O)(=O)NC3CCCCC3)cc2Cl)cc1 | 35.5 µM (active) |
| CC(=O)Nc1nn(CC(C)C)c2nc3ccc(C)cc3cc12 | inactive |
